This excerpt belongs to a sample that is enriched for hits.
ALOX12 inh: Primary qHTS assay for inhibitors of human arachidonate 12S-lipoxygenase (ALOX12): Round 2; Polyunsaturated fatty acid lipoxygenase ALOX12 (Homo sapiens), P18054; purified 12hLO, xylenol orange hydroperoxide absorbance; Potency, µM (series often up to 108 µM), usual class: inhibitors; 1.1% of 580,000 active; AID 1671190, 2021
Target sequence (P18054 whole entry, looked up): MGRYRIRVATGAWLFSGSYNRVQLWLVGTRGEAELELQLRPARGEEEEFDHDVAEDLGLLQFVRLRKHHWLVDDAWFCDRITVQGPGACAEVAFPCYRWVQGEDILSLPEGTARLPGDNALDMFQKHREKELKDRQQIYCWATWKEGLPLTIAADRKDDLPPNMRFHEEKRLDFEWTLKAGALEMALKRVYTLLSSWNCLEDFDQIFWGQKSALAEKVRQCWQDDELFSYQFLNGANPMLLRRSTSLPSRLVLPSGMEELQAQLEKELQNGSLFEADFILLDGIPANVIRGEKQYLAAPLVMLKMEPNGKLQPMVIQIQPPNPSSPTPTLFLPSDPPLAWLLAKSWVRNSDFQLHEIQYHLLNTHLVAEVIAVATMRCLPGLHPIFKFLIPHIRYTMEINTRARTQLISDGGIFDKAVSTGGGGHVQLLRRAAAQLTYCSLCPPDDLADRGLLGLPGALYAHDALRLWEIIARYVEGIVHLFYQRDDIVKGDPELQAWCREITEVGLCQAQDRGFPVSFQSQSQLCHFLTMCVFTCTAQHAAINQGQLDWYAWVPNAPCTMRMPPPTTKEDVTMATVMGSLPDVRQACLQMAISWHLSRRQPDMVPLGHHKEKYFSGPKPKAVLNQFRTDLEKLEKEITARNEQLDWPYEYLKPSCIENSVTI
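Purified human 12hLO at 150 nM in 25 mM Hepes, 0.01% Triton X-100, pH 7.0, preincubated 15 min at room temperature with compound. Reaction started with 40 uM arachidonic acid, 30 min at room temperature. Hydroperoxide measured by Fe-xylenol orange, 573/405 nm absorbance ratio.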
HT1080-NT tox: qHTS for induction of synthetic lethality in tumor cells producing 2HG: qHTS for the HT-1080-NT fibrosarcoma cell line | HT-1080-NT fibrosarcoma viability, CellTiter-Glo ATP luminescence, 48 h | Potency, µM (titrated, usually from 46.1 µM), most hits filed as cytotoxic | 1.6% of 360,000 active;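 also: NT is the 2HG producing partner of a matched IDH1 knockdown line; nearly all actives have a fitted effect of over 55% in size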
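Fibrosarcoma NT cells, 750 per well in 5% FBS RPMI, were exposed to compound for 48 hours. Viability: CellTiter-Glo luminescence.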
TDP1 cell CPT: qHTS for Inhibitors of human tyrosyl-DNA phosphodiesterase 1 (TDP1): qHTS in cells in presence of CPT | chicken DT40 Tdp1-/-;hTDP1 cells + 20 nM CPT, ATP luminescence, 48 h | 12% of 420,000 active | Potency, µM (titrated, usually from 46.2 µM), actives largely listed as inhibitors; also: nearly all actives have a fitted effect of over 55% in size
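Cell growth measured by CellTiter-Glo luminescence after a minimum 48 h, 37 C compound exposure with 20 nM CPT in Tdp1-knockout DT40 cells stably expressing hTDP1, seeded 400/well; qHTS titration format.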
HT1080 IDH1KD tx: qHTS for induction of synthetic lethality in tumor cells producing 2HG: qHTS for the HT-1080-IDH1KD cell line; HT-1080 IDH1 knockdown viability, ATP luminescence, 48 h; Potency, µM (series often up to 46.1 µM), usual class: cytotoxic; 2% of 360,000 active; AID 686971, 2013
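Assay cells: HT-1080 with IDH1 knockdown, 750 per well, RPMI/5% FBS. Exposure: 48 h at 37 °C following 2 h pre-incubation. Read: CellTiter-Glo luminescence; fitted concentration-response, curve class assigned.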
TDP1 cell noCPT: qHTS for Inhibitors of human tyrosyl-DNA phosphodiesterase 1 (TDP1): qHTS in cells in absence of CPT; 15% of 420,000 active; AID 686978, 2013; Potency, µM (series often up to 46.2 µM), most hits filed as inhibitors; DT40 Tdp1-/- hTDP1 cells, no CPT, ATP luminescence, 48 h; also: nearly all actives have a fitted effect of over 55% in size
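No-CPT arm: Tdp1-/-;hTDP1 DT40 cells (400/well) plus compounds, incubated ≥48 hr at 37 °C. Readout CellTiter-Glo luminescence.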
IL-1B inflam inh: qHTS for Inhibitors of Inflammasome Signaling: IL-1-beta AlphaLISA Primary Screen. THP-1 LPS/ATP IL-1B secretion, AlphaLISA, 16 h; active compounds read low. activity change, % at 57.5 µM. 4.7% of 360,000 active. AID 743279, 2014; in the data active = activity change below about -50%; inconclusive = mostly about -30% to -49%
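Secreted IL-1B measured by AlphaLISA bead assay after 16 h compound exposure of THP-1 cells; compounds (final up to 57.5 uM) added 1 h before LPS (250 ng/mL) and ATP (1.25 mM) stimulation; lower signal means less secretion.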
Numbers stand for hits; [ ] = dose if it differs, or a comment. Unless noted, calls follow the shape of the dose curve; as a rule, active = well fitted curve in the direction sought with a large enough effect; inconclusive = small, poorly fitted or top-dose-only effect, or another doubt; inactive = no such curve, though single readings can be large; an effect the other way counts as inactive or inconclusive.

Screening O=c1[nH]c2cc3c(cc2cc1CN1CC[C@H](O)C1)OCO3 returned ALOX12 inh inactive.
COc1ccccc1/C=C/C(=O)NCCC1=CCCCC1 was read as ALOX12 inh inactive, HT1080-NT tox inactive, TDP1 cell CPT inactive, HT1080 IDH1KD tx inactive, TDP1 cell noCPT inactive and IL-1B inflam inh -50.
Screening CCN1CCS/C1=C\C=C\C1=[N+](CC)CCS1 returned ALOX12 inh inactive, HT1080-NT tox 4.6µM, TDP1 cell CPT 0.73µM, HT1080 IDH1KD tx 5.2µM, TDP1 cell noCPT 0.21µM and IL-1B inflam inh inactive.
`O=[N+]([O-])c1cccc(-c2c(-c3ccccc3)ncc3ccc(F)cc23)c1` gave ALOX12 inh inactive, HT1080-NT tox inactive, TDP1 cell CPT 9.2µM, HT1080 IDH1KD tx inactive, TDP1 cell noCPT 8.2µM and IL-1B inflam inh inactive.
For Cc1ccccc1CNC(=O)C(=O)NCCC1CCCCN1S(=O)(=O)c1ccccc1 (configuration not stated) the results were ALOX12 inh inactive, HT1080-NT tox inactive, TDP1 cell CPT 16µM, HT1080 IDH1KD tx inactive, TDP1 cell noCPT 18µM and IL-1B inflam inh inactive.
Cc1cc(C)c(S(=O)(=O)N2CCCCC2CCNC(=O)C(=O)NCc2cccnc2)c(C)c1 (configuration not stated) was read as ALOX12 inh inactive, HT1080-NT tox inactive, TDP1 cell CPT 12µM, HT1080 IDH1KD tx inactive, TDP1 cell noCPT inconclusive and IL-1B inflam inh inactive.
Screening Cn1nccc1C(=O)NCc1ccc2c(c1)CCN2C(=O)c1ccccc1 returned ALOX12 inh inactive, TDP1 cell CPT inactive and TDP1 cell noCPT inactive.
Nc1ncnc2c(C3OC(CO)C(O)C3O)scc12 (configuration not stated) was read as ALOX12 inh inactive, HT1080-NT tox 0.26µM, TDP1 cell CPT 0.012µM, HT1080 IDH1KD tx 0.037µM, TDP1 cell noCPT 0.016µM and IL-1B inflam inh -116.
Screening N#Cc1ccccc1S(=O)(=O)N1CCN(c2nc(-c3ccccc3)nc3ccccc23)CC1 returned ALOX12 inh inactive, HT1080-NT tox inactive, TDP1 cell CPT 16µM, HT1080 IDH1KD tx inactive, TDP1 cell noCPT 11µM and IL-1B inflam inh inactive.
COc1ccc(CNC(=O)CN(C)Cc2ccc(SC)cc2)cc1 was read as ALOX12 inh inactive, HT1080-NT tox inactive, TDP1 cell CPT inconclusive, HT1080 IDH1KD tx inactive, TDP1 cell noCPT inconclusive and IL-1B inflam inh inactive.
`CC(C)(CNC(=O)C1CCN(C(=O)c2ccc(F)cc2)CC1)N1CCCCC1` gave ALOX12 inh inactive.
Screening COc1ccc(Cl)cc1NC(=O)CN(C)C(=O)c1ccc2c(c1)CC(c1ccccc1)OC2=O (configuration not stated) returned ALOX12 inh inactive, HT1080-NT tox inactive, TDP1 cell CPT 14.6µM, HT1080 IDH1KD tx inactive, TDP1 cell noCPT 16.4µM and IL-1B inflam inh inactive.
Screening C/C(=C\C(=O)c1ccc(C)cc1)Nc1cccc(O)c1 returned ALOX12 inh inactive, HT1080-NT tox inactive, TDP1 cell CPT 18µM, HT1080 IDH1KD tx inactive, TDP1 cell noCPT inconclusive and IL-1B inflam inh inactive.
`COc1ccc(-c2cc(-c3ccccc3)n[nH]2)c(O)c1` gave ALOX12 inh inconclusive, HT1080-NT tox inactive, TDP1 cell CPT inactive, HT1080 IDH1KD tx inactive, TDP1 cell noCPT inactive and IL-1B inflam inh -92.7.
`COc1cc(/C=C/CN2CCOc3ccc(C(O)c4cccnc4)cc3C2)ccc1O` (configuration not stated) gave ALOX12 inh inactive, TDP1 cell CPT inactive[9.04 µM] and TDP1 cell noCPT inconclusive.
For COc1cc(OC)cc(-c2c(-c3cccs3)c3cc(-c4ccc(OC)c(F)c4)ccc3n2C)c1 the results were ALOX12 inh inactive, HT1080-NT tox inactive, TDP1 cell CPT inconclusive, HT1080 IDH1KD tx inactive, TDP1 cell noCPT 18µM and IL-1B inflam inh inactive.
Screening O=C1/C(=C/c2ccc(C(=O)O)cc2)CCC/C1=C\c1ccc(C(=O)O)cc1 returned ALOX12 inh inactive, HT1080-NT tox inactive, TDP1 cell CPT inactive, HT1080 IDH1KD tx inactive, TDP1 cell noCPT inactive and IL-1B inflam inh inactive.
NC(=O)CC(NC(=O)c1ccccc1)c1ccc(NC2CCC2)c([N+](=O)[O-])c1 (configuration not stated) was read as ALOX12 inh inactive, HT1080-NT tox inactive, TDP1 cell CPT inconclusive, HT1080 IDH1KD tx inactive, TDP1 cell noCPT inconclusive and IL-1B inflam inh inactive.
